This note sets out measurements from PubChem BioAssay (NCATS).

The structures appear in SMILES notation. Several values for one entry are separate records, joined by “and”; a condition that tells them apart may be missing. Equal entries are not always repeated. Records with an inconclusive call do not appear. Where a structure was tested more than once in an assay, its records may differ in their call. Activity calls are given as the source filed them. Unless noted, calls come from the whole dose curve; as a rule, active = well fitted curve in the direction sought with a large enough effect; inconclusive = small, poorly fitted or top-dose-only effect, or another doubt; inactive = no such curve, though single readings can be large; an effect the other way counts as inactive or inconclusive.

Assay [1] can be described thus: AP1 Signaling Pathway (AID 357; active = well fitted curve in either direction with a large enough effect, not every such curve was filed as active;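 note: ME-180 reporter cells stimulated with EGF at its EC50 level; % is set by controls: 0 for no effect and ±100 for the full control effect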). The conditions noted are these: ME-180 AP-1-bla reporter, EGF-induced, beta-lactamase ratio, 5 h. The essentials:
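Modulation of EGF-driven AP-1 transcription was assessed with a beta-lactamase reporter in ME-180 cells. Compound and EC50 EGF were co-incubated 5 hours at 37 °C before 2.5-hour CCF4 loading at room temperature and dual-emission reading.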

Assay [2] deals with Cytochrome P450 1A2 (Homo sapiens) (UniProt P05177). Nature of the assay: p450-cyp1a2 (AID 410; calls by dose curve;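 note: -100% = full effect of reference inhibitor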). The essentials: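 20nM CYP1A2, 100uM Luciferin-ME (=Km), 100mM KPO4; cpd 10 min RT; +NADPH regen, 60 min RT; stop/detect 20 min; luminescence. Normalized to furafylline 57 uM = full inhibition.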
Sequence of Cytochrome P450 1A2 (Homo sapiens) (P05177 whole entry, looked up): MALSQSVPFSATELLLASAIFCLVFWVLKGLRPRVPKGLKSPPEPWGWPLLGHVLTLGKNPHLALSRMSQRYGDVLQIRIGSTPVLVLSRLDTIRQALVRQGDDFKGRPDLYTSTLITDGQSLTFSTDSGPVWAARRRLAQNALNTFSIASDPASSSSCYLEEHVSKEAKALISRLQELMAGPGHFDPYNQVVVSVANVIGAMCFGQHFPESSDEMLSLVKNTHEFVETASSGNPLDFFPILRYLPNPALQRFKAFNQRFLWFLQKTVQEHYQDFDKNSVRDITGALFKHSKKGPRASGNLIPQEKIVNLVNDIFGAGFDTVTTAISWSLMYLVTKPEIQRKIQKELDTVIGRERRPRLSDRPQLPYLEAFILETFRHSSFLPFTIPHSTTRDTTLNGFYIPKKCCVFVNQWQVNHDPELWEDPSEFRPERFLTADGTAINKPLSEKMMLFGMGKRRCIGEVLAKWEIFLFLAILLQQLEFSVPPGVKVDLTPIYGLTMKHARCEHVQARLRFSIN
Assay [3] in a line: NFAT Signaling Pathway (AID 444; active = well fitted curve in either direction with a large enough effect, not every such curve was filed as active;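 note: carbachol stimulus at about its EC50 of 1 µM final; % is set by controls: 0 for no effect and ±100 for the full control effect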). The conditions noted are these: Jurkat NFAT-bla M1, carbachol, beta-lactamase ratio, 5 h; at 38 µM (top of the series). In short, it runs like this: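 Jurkat cells carrying an NFAT-driven β-lactamase reporter and co-transfected muscarinic M1 receptor were treated with compound plus carbachol (1 uM final, an EC50 level) for 5 h at 37 °C. CCF4 loading followed for 1 h at RT; 460/530 nm ratio gave %activity.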

Assay [4] is described as follows: Stat Signaling Pathway (AID 446; active = well fitted curve in either direction with a large enough effect, not every such curve was filed as active;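 note: ME-180 cervical cancer cells given 40 pM IL-6 alongside compound; SIE-controlled beta-lactamase reporter measured as 460/530 nm FRET emission ratio; % is set by controls: 0 for no effect and ±100 for the full control effect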). Conditions: ME-180 (cervical carcinoma) SIE beta-lactamase reporter, IL-6 stimulated, 5 h. In short, it runs like this: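 Overnight-plated ME-180 cells bearing a STAT Inducible Element beta-lactamase reporter; 5 h co-exposure to compound and 40 pM IL-6; values normalized to 300 pM IL-6 and 125 nM JAK inhibitor controls.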
Assay [5] has as its target Glucocorticoid receptor (Homo sapiens) (UniProt P04150). Nature of the assay: GR-GFP Redistribution (AID 450;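 active = compounds whose dose series gives a full or clear partial fitted curve of increased nuclear translocation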; note: potency is the fitted concentration of half-maximal effect). The conditions noted are these: U2OS GR-GFP nuclear translocation, laser cytometry, 2 h.
Assay [6] has the same target. Description: GR-EFC Redistribution (AID 451; calls by dose curve; note: potency is the fitted concentration of half-maximal effect). The conditions noted are these: CHO-K1 GR-EFC translocation, beta-gal luminescence, 2 h. In short, it runs like this: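 CHO-K1 cells stably expressing nuclear-localized β-gal enzyme acceptor and GR fused C-terminally to the enzyme donor fragment; ligand-driven nuclear translocation restores β-gal by complementation. Compounds titrated up to 46 uM final, 2 h at 37 °C; luminescence read.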

Assay [7] addresses Mitogen-activated protein kinase 10 (Mus musculus) (UniProt Q61831). Nature of the assay: JNK3 AlphaScreen Assay (AID 530; active = well fitted curve in either direction with a large enough effect, not every such curve was filed as active;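 note: kinase came from lysate of stimulated human HepG2 cells; signal reports phosphorylation of biotinylated GST-cJun 1-79 at Ser73 with 10 µM ATP; % is set by controls: 0 for no effect and ±100 for the full control effect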). In short, it runs like this:
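Biotinylated GST-cJun(1-79) served as substrate for JNK3 in HepG2 lysates stimulated with IL-1beta and TNF-alpha. ATP was 10 uM final, pH 7.6. Ser73 phosphorylation was quantified by AlphaScreen (680 nm excitation).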

The target of assay [8] is 3',5'-cyclic-AMP phosphodiesterase 4B (Homo sapiens) (UniProt Q07343). Description: qHTS Assay for Inhibitors of PDE-IV (AID 607; active = well fitted activation curve with a large enough effect in the main read-out, with a control signal flat, not every such curve was filed as active; note: potency is the fitted concentration of half-maximal effect). In short, it runs like this:
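Live HEK293 cells with a modified cyclic nucleotide-gated (CNG) channel report intracellular cAMP via membrane-potential dye fluorescence (ex 535/em 590 nm). Endogenous PDE-IV was targeted. Compounds were tested at up to 22.9 uM final; RO 20-1724 100 uM served as control.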
In general terms: In qHTS, concentration-response curves come from the screen itself.

In assay [9] the target is Guanine nucleotide-binding protein G(i) subunit alpha-1 (Homo sapiens) (UniProt P63096). Nature of the assay: qHTS Assay for Inhibitors of RGS12 GoLoco Motif Activity (Green Fluorophore) (AID 879).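 Note: 0% = labeled peptide with Gαi1 and full inhibition = labeled peptide alone without protein; negative values mean loss of peptide binding seen as reduced polarization.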 The essentials: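 A drop in FITC polarization marked displacement of the FITC-tagged RGS12 GoLoco peptide (10 nM) from Gαi1 (50 nM). Compounds were incubated 10 min at room temperature in Tris pH 7.5 buffer containing 150 mM NaCl, 0.1 mM GDP and 0.05% NP40; unlabeled peptide titration served as control.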
Sequence of Guanine nucleotide-binding protein G(i) subunit alpha-1 (Homo sapiens) (P63096 whole entry, looked up): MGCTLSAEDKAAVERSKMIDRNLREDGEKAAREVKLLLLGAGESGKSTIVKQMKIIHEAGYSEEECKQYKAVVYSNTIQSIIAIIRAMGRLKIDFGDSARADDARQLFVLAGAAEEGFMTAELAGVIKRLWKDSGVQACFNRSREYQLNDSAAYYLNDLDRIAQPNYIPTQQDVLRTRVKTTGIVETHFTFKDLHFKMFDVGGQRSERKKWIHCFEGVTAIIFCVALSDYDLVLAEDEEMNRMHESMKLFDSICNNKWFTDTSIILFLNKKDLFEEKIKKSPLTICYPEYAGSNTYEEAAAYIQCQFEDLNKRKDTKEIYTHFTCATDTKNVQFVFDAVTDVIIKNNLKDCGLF

Assay [10] can be described thus: qHTS Assay for Identification of Small Molecule Antagonists for NFkB Signaling Pathway (AID 895; active = well fitted inhibition curve with a large enough effect in the signal ratio, with a control signal flat, not every such curve was filed as active; the % refers to the signal ratio; note: % is set by controls: 0 for no effect and ±100 for the full control effect). The essentials:
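NFkB-bla ME-180 cervical carcinoma cells with beta-lactamase reporter under NFkB response element; compounds added, then TNF alpha at 10 pM final (EC50), 5 h at 37 C. LiveBLAzer substrate 2 h, room temperature; emission 460/530 nm at 405 nm excitation.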

Assay [11] has as its target Cytochrome P450 2C19 (Homo sapiens) (UniProt P33261). Nature of the assay: qHTS Assay for Inhibitors and Substrates of Cytochrome P450 2C19 (AID 899). Note: % is set by controls: 0 for no effect and ±100 for the full control effect; nearly all actives have a fitted effect of over 60% in size. The essentials:
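NADPH-dependent conversion of Luciferin-H EGE (10uM, at KM) by 5nM enzyme in 50mM KPO4, 60 min at 37C following 10 min compound preincubation. Stopped with luciferin detection buffer; luminescence read after 20 min.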

Assay [12] is described as follows: qHTS Assay for Identification of Small Molecule Agonists for Thrombopoietin (TPO) Signaling Pathway (AID 917). Note: % is set by controls: 0 for no effect and ±100 for the full control effect. In short, it runs like this:
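First, Ba/F3 cells with human TPO receptor were held overnight without IL-3. Next, compounds and TPO (26 pM final) were added. After 24 hrs at 37 C, luciferase detection reagent was added and luminescence measured following 10 min at room temperature.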

For assay [13], the target named is Muscarinic acetylcholine receptor M1 (Rattus norvegicus) (UniProt P08482). Nature of the assay: qHTS Assay for Antagonists of Acetylcholine Muscarinic M1 Receptor: Measurement of IP-One Response (AID 944). Note: nearly all actives have a fitted effect of over 75% in size. The essentials:
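Read-out: HTRF competition between d2-IP1 and Eu-cryptate anti-IP1 antibody, emission 620 and 665 nm. Stimulus was carbachol, EC80 (200 nM), for 30 min in M1-CHO cells (rat receptor), after 10 min compound pre-treatment.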

Assay [14] concerns the target Pyruvate kinase (Leishmania mexicana) (UniProt Q27686). Nature of the assay: qHTS Validation Assay for Inhibitors of Leishmania Mexicana Pyruvate Kinase (AID 945).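 Note: 0% = DMSO only neutral control wells.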 The essentials: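 qHTS eight-point titrations against 0.2 nM LmPYK (E451W) in imidazole buffer pH 7.2 with 0.5 mM PEP, 0.1 mM ADP; 1 h, room temperature. Readout: PKLight luminescence, normalized to neutral DMSO wells.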

Assay [15] addresses Pyruvate kinase PKM (Homo sapiens) (UniProt P14618). Description: qHTS Assay for Activators of Human Muscle Pyruvate Kinase (AID 954; active = well fitted curve in the direction sought with a large enough effect, not every such curve was filed as active;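 note: 0% = uninhibited enzyme and -100% = no enzyme or full thiadiazolimine inhibition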). In short, it runs like this:
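Screening used highly purified human pyruvate kinase M2 under submaximal activity, with PEP at its Km and ADP below Km. After an hour at room temperature, ATP was read by luciferase luminescence.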

Assay [16] addresses Alpha-galactosidase A (Homo sapiens) (UniProt P06280). Nature of the assay: Counterscreen for Glucocerebrosidase Inhibitors: qHTS Assay for Human alpha-Galactosidase at pH 4.5 (AID 992). Note: 0% is about no effect. The essentials: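 Each compound is preincubated briefly with 2 nM enzyme before substrate addition (80 uM); plates then sit 20 min at ambient temperature, are quenched with 1M NaOH/1M glycine, and read fluorometrically.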
In general terms: A counterscreen serves to expose hits that act by an unwanted route or on another target.

For assay [17], the target named is alpha-glucosidase (Oryza sativa, rice) (UniProt Q653V4). Description: Counterscreen for Glucocerebrosidase Inhibitors: qHTS Assay for Rice alpha-Glucosidase at pH 5.0 (AID 997).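 Note: 0% = full activity with enzyme and -100% = basal without enzyme.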 In short, it runs like this:
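Endpoint fluorogenic assay at pH 5.0: compounds (0.7 nM to 77 uM) titrated against 4 nM rice enzyme and 400 uM 4-MU-alpha-glucoside for 20 min at room temperature; NaOH/glycine stop, read ex 365/em 440 nm, Hill-fitted AC50.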

A short description of assay [18]: qHTS Assay for Lipid Storage Modulators (AID 1519; calls by dose curve). Conditions: Drosophila S3 cells, BODIPY lipid droplet/cell ratio, laser cytometry, cells loaded with oleic acid. The essentials:
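Cells seeded at 5,000 per well were treated with compounds over a concentration series and loaded with oleic acid (400 uM, as added). Lipid droplet fluorescence (488 nm excitation, 500-530 nm channel) was read by laser-scanning cytometry and normalized to 20 uM Triacsin C.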

In assay [19] the target is Ubiquitin carboxyl-terminal hydrolase 1 (Homo sapiens) (UniProt O94782). Nature of the assay: Inhibitors of USP1/UAF1: Pilot qHTS (AID 504865).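 Note: rhodamine fluorescence freed from ubiquitin-rhodamine substrate followed over time; top concentration of the series differs between compounds; % is set by controls: 0 for no effect and ±100 for the full control effect; nearly all actives have a fitted effect of over 35% in size.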 The essentials: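 USP1/UAF1 complex (1nM) preincubated with compound 15 min at room temperature, then Ub-Rho substrate (150nM final) added. Fluorescence read kinetically at 480/540 nm, 6 reads every 60 seconds. Buffer: 50mM HEPES pH 7.8, 0.5mM EDTA, 0.1 mg/ml BSA, 1mM TCEP, 0.01% Tween-20.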
Sequence of Ubiquitin carboxyl-terminal hydrolase 1 (Homo sapiens) (O94782 whole entry, looked up): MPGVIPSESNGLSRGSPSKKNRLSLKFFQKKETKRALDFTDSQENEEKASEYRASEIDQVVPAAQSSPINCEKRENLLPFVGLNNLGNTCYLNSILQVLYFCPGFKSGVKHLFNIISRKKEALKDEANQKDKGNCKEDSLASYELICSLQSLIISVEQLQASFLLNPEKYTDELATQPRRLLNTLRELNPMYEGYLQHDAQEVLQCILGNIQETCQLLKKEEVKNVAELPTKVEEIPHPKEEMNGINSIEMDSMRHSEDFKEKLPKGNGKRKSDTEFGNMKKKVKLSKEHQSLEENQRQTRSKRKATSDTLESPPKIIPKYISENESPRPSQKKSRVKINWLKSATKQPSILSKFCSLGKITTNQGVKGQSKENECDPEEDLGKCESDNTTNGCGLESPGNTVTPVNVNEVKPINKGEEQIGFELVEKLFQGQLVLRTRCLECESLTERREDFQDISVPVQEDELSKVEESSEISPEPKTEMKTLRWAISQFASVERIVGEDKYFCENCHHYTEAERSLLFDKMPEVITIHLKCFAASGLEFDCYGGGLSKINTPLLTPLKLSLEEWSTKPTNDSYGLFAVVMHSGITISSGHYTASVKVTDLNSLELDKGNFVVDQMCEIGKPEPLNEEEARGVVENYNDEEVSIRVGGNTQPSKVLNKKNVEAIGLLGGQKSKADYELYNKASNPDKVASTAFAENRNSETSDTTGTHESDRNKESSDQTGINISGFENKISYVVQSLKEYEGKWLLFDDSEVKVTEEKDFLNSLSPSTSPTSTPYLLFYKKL

Assay [20] concerns the target DNA dC->dU-editing enzyme APOBEC-3G (Homo sapiens) (UniProt Q9HC16). Nature of the assay: qHTS for inhibitors of Vif-A3G interactions: Validation (AID 588379). Note: 0% is about no effect. The essentials: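 Yellow fluorescence (Ex 488, Em 500-530) of Vif-coexpressing HeLa A3G-eYFP cells, scanned by Acumen cytometer, reports blocked A3G degradation. Cells plated at 700/well overnight at 37 deg C before compound addition, then a further overnight compound incubation at 37 deg C.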

In assay [21] the test system is Zika virus NS2B-NS3 protease. Description: Primary screen GU AMC qHTS for Zika virus inhibitors (AID 1347154).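 Note: 0% = no-inhibitor control and -100% = no-enzyme control; nearly all actives have a fitted effect of over 70% in size.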 The essentials: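 Unlinked Zika NS2B hydrophilic domain/NS3 protease domain noncovalent complex (25 nM final) in 10 mM Tris-HCl pH 8.0, 0.01% Tween 20, with AMC peptide substrate. Fluorescence (ex 340, em 450 nm) change over 15 min, room temperature; percent inhibition fitted to 4-parameter Hill equation.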

Assay [22] in a line: Primary qHTS for small molecule stabilizers of the endoplasmic reticulum resident proteome: Secreted ER Calcium Modulated Protein (SERCaMP) assay (AID 1508630). Note: % is set by controls: 0 for no effect and ±100 for the full control effect. In short, it runs like this: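 The SH-SY5Y reporter protocol was run at 3 concentrations up to 38.3 uM (primary) or 11 concentrations (follow-up): 16 h compound, 100 nM thapsigargin for 4 h, then extracellular luciferase luminescence.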

Assay [23] concerns the target Cytochrome P450 3A4 (Homo sapiens) (UniProt P08684). Description: qHTS Assay for Activators of Cytochrome P450 3A4 (AID 885). Note: nearly all actives have a fitted effect of over 65% in size. In short, it runs like this: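 Using 20nM recombinant human CYP3A4 in potassium phosphate (200mM), substrate Luciferin-PPXE at 25uM, luminescent luciferin detection followed a 60-min RT NADPH reaction; data scaled to 57 uM ketoconazole.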
The target in assay [24] is Cytochrome P450 2D6 (Homo sapiens) (UniProt P10635). Description: qHTS Assay for Inhibitors and Substrates of Cytochrome P450 2D6 (AID 891). Note: potency is the fitted concentration of half-maximal effect; nearly all actives have a fitted effect of over 60% in size. The essentials:
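Luminescent read-out of luciferin formed by 5 nM human CYP2D6 demethylating 30 uM Luciferin-ME EGE (Km level) over 60 min at room temperature after NADPH regeneration addition. Data normalized to full inhibition by 1.43 uM quinidine.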

The mark [25] stands for this setting: measured here: cell count channel max response.
[26] abbreviates: measured here: lipid channel max response.

Sequence of 3',5'-cyclic-AMP phosphodiesterase 4B (Homo sapiens) (Q07343 whole entry, looked up): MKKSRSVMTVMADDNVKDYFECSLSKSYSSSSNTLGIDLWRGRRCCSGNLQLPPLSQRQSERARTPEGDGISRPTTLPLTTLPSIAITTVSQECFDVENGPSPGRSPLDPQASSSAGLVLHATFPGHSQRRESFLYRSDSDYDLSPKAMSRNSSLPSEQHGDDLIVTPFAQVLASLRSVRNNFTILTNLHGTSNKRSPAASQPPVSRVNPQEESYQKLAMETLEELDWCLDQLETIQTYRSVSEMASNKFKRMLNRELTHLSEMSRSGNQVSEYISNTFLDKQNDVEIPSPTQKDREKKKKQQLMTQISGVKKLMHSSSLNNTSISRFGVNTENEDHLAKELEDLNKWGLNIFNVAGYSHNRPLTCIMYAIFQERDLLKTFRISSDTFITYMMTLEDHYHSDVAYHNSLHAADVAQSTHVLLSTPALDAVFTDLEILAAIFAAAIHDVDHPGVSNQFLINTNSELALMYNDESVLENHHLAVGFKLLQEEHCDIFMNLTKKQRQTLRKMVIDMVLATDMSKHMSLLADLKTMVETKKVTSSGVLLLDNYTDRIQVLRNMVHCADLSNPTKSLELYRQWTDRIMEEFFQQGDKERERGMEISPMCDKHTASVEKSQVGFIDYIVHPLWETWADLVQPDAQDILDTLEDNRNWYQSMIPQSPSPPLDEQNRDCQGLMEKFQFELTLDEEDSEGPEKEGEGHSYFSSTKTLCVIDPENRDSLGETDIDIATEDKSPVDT
Sequence of Glucocorticoid receptor (Homo sapiens) (P04150 whole entry, looked up, the tested form may be a part): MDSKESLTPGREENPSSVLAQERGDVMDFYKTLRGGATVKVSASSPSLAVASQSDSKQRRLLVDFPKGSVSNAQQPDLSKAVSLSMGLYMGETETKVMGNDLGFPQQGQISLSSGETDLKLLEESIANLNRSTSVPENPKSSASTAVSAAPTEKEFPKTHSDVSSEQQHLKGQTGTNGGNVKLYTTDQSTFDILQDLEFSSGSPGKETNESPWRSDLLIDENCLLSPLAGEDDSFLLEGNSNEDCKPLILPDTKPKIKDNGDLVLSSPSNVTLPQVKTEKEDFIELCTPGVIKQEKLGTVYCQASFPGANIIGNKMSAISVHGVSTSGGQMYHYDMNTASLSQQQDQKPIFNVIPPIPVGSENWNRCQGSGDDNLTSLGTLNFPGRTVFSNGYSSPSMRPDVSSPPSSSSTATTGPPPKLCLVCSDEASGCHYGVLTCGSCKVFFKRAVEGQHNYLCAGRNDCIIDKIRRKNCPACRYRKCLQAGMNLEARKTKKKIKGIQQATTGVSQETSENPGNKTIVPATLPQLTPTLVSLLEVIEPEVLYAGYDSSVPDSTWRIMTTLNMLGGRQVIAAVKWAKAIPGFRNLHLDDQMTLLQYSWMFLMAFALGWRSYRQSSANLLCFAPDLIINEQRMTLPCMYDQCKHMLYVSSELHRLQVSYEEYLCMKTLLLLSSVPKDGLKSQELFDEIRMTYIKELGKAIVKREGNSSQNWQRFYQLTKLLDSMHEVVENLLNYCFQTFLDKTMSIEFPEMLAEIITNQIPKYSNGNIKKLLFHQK
Sequence of Cytochrome P450 2D6 (Homo sapiens) (P10635 whole entry, looked up): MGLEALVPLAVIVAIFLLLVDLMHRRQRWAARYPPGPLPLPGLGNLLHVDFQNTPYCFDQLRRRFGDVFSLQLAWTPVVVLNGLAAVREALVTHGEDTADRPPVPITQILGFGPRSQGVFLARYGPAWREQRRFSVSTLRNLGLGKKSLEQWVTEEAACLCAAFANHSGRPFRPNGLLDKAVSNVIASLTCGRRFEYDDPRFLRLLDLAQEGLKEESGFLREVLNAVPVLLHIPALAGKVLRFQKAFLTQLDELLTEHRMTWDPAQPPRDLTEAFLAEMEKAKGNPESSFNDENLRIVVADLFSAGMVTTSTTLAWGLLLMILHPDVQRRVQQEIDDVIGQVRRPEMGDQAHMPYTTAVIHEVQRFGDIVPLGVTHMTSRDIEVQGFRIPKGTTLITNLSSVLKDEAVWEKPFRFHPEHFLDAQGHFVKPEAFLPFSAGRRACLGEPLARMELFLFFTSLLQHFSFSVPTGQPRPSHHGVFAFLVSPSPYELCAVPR
Sequence of DNA dC->dU-editing enzyme APOBEC-3G (Homo sapiens) (Q9HC16 whole entry, looked up): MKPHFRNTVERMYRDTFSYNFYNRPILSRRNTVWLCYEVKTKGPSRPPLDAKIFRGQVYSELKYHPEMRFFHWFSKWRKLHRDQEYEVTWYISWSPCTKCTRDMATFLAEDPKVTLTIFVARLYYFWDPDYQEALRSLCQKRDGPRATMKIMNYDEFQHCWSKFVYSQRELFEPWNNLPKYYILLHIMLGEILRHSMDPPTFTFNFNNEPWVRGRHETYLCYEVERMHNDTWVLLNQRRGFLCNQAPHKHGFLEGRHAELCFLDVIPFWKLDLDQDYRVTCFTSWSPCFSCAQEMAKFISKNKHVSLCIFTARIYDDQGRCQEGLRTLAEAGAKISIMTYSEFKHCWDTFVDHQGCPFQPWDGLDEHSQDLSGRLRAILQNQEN
Sequence of Cytochrome P450 2C19 (Homo sapiens) (P33261 whole entry, looked up): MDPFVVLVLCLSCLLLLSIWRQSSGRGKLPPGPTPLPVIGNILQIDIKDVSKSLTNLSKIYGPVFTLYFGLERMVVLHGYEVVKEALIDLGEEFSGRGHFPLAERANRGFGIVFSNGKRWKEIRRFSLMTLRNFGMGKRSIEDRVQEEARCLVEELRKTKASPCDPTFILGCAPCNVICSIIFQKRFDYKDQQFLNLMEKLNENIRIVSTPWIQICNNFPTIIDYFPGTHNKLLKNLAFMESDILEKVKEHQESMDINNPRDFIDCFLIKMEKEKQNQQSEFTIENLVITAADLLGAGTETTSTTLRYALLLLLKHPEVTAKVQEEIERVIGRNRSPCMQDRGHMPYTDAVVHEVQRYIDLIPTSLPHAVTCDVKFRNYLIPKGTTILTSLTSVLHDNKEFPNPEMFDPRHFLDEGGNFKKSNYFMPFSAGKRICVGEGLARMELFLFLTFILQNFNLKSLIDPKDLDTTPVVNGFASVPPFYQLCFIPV
Sequence of Muscarinic acetylcholine receptor M1 (Rattus norvegicus) (P08482 whole entry, looked up): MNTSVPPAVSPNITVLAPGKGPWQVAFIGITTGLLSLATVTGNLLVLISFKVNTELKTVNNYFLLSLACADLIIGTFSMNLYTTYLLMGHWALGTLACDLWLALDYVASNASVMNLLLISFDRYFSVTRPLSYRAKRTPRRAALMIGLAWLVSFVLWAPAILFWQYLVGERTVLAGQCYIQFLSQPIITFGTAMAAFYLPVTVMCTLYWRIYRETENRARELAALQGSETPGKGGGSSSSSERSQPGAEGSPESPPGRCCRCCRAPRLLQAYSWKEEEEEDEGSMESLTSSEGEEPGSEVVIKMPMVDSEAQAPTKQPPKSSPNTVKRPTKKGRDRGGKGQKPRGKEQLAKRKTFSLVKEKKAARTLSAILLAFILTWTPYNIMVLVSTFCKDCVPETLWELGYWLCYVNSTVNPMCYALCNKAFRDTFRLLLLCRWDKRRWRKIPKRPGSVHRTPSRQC

Regarding `CC(C)NC[C@H](O)c1ccc(NS(C)(=O)=O)cc1`, the activity change, negative = inhibition in assay [1] (at 17.2 µM (top of the series)) was -5.04% (inactive); in [1] (at 38 µM (top of the series)), -0.189% (inactive); in [3], -7.39% (inactive); in assay [18] (at 25.7 µM (top of the series)) it was -2.05% (inactive); in [18] (at 57.5 µM (top of the series)) it was -2.56% (inactive). Besides, the Potency entry in assay [2], in assay [7], in [8], in [10], in [11] and in [12] was “inactive” throughout. Besides, the Potency result in assay [13], in assay [14], in assay [19], in [20], in assay [21] and in [22] was “inactive” in each case. Moreover, the figures for the activity, negative = inhibition in assay [4] (at 17.2 µM (top of the series)) and in [4] (at 38 µM (top of the series)) were -2.38% (inactive) and 2.96% (inactive), respectively. In addition, the Potency in assay [5] was > 46 µM (inactive) and > 20.6 µM (inactive); in [6] it was > 46 µM (inactive) and > 20.6 µM (inactive). Also, the outcome in [9], in assay [15], in [16] and in [17] was inactive. Also, the max response was -18.7% and 20.5% in assay [18] (setting [25]); -18.8% and 17.8% in assay [18] (setting [26]).

Take `CCCCC(C)(C)[C@H](O)/C=C/[C@H]1[C@H](O)CC(=O)[C@@H]1C/C=C\CCCC(=O)O`: the figures for the activity change, negative = inhibition in assay [21] and in [22] were 5.54% [at 6.83 µM] (inactive) and 8.87% [at 3.88 µM] (inactive), respectively.

Take `CCN(CC)CCOC(=O)C1(c2ccc([N+](=O)[O-])cc2)CCCC1`: the activity change, negative = inhibition is 3.14% (inactive) in [1] (at 17.2 µM (top of the series)), -0.418% (inactive) in assay [18] (at 25.7 µM (top of the series)) and -3.02% (inactive) in assay [18] (at 57.5 µM (top of the series)). The activity, negative = inhibition in assay [4] (at 17.2 µM (top of the series)) is 6.83% (inactive). Moreover, the Potency is > 20.6 µM (inactive) and > 46 µM (inactive) in assay [5]; > 20.6 µM (inactive) and > 46 µM (inactive) in assay [6]; “inactive and 4.77 µM (active)” in assay [8]; 3.98 µM (active) and 5.01 µM (active) in [24]. Also, the Potency result in assay [7], in assay [23], in assay [19], in assay [20], in assay [21] and in [22] was “inactive” each time. For the same compound, the max response in assay [18] (setting [25]) was -8.14% and -12.9%; in [18] (setting [26]), -19.2% and -15.6%.
